Screens from PubChem.
This excerpt belongs to a sample that is enriched for hits.
MITF inhib – inhibitors of MITF, primary screen, MITF inhibitor project, cell-based, luminescence; actives 0.28% (n = 37,000); inhibition, % (no concentration beside the values); TRPM1 promoter luciferase, 24 h; in the data active = inhibition above about 85%; inconclusive = no clear call, values can overlap the other calls; inactive = below about 68%;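 note: human melanocyte line stably carrying TRPM1 promoter luciferase reporter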
Shh pathway inh – Hedgehog pathway signaling inhibitors, primary screen, luminescence, Shh-LIGHT2 cells, Gli-luciferase. Shh-LIGHT2 Gli-luciferase reporter, 30 h. inhibition, % (test concentration not listed). actives 2.1% (n = 22,000). AID 2313, 2010;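 active = mean inhibition across valid replicates above about 65%, limit read from the data; inconclusive = mean under the limit, yet half or more replicates past it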;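 note: pathway switched on by Shh-conditioned medium diluted 1 in 25 in low serum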
Hits are given with their value; – = inactive; ? = inconclusive; · = no result shown; ! = not active in a repeat.

SMILES	MITF inhib	Shh pathway inh
O=C(O)CN(c1ccccc1)S(=O)(=O)c1ccc(Cl)cc1	–	·
Cc1ccc(Nc2nnc(-c3ccc(C)c(S(=O)(=O)NCC4CCCO4)c3)c3ccccc23)cc1 (stereo unspecified)	–	91
O=C(ON1C(=O)c2ccccc2C1=O)C1CCCCC1	–	70
N#C/C(=C\c1ccc(O)c(O)c1)C(=O)c1ccc(O)c(O)c1	–	–
C[C@H]1CN([C@@H](C)CO)C(=O)c2cccc(NC(=O)Nc3ccc4c(c3)OCO4)c2O[C@H]1CN(C)S(=O)(=O)c1ccc(Cl)cc1	–	107.2
O=C(Nc1cc(S(=O)(=O)c2ccccc2)cs1)c1ccc(Cl)cc1	–	–
C[C@H](CO)N1C[C@H](C)[C@H](CN(C)Cc2ccc(Cl)c(Cl)c2)Oc2c(NC(=O)C3CCCCC3)cccc2C1=O	–	–
O=C1c2ccccc2C(=O)N1C(CO)C(O)c1ccccc1 (stereo unspecified)	–	–
Nc1nc(Cl)nc2c1ncn2C1OC(CO)[C@H](O)[C@H]1F (stereo partly specified)	–	–
O=C(CSc1nc2ccccc2s1)Nc1ccccc1C(=O)c1ccccc1	–	·
CC1(C)CC[C@]2(C(=O)O[C@@H]3O[C@H](CO)[C@@H](O)[C@H](O)[C@H]3O)CC[C@]3(C)C(=CCC4[C@@]5(C)CC[C@H](O[C@@H]6OC[C@H](O)[C@H](O)[C@H]6O[C@@H]6O[C@H](CO)[C@@H](O)[C@H](O)[C@H]6O[C@@H]6OC[C@H](O)[C@H](O)[C@H]6O)[C@@](C)(CO)C5CC[C@]43C)C2C1 (stereo partly specified)	–	–
CCn1c(=NC(=O)c2ccc(S(=O)(=O)N(C)C)cc2)sc2ccccc21	–	–
C[C@@H]1CN([C@@H](C)CO)C(=O)c2cccc(NS(=O)(=O)c3cccs3)c2O[C@@H]1CN(C)Cc1ccc(Cl)c(Cl)c1	–	–
c1cncc(C2OCC3(CO2)COC(c2cccnc2)OC3)c1 (stereo unspecified)	–	–
Cc1noc(C)c1NC(=O)N(C)C[C@H]1Oc2ccc(NC(=O)CCN3CCOCC3)cc2CC(=O)N([C@@H](C)CO)C[C@H]1C	–	66.5
CNCCNS(=O)(=O)c1cccc2cnccc12	–	–
C[C@H](CO)N1C[C@H](C)[C@@H](CN(C)S(=O)(=O)c2ccc(Cl)cc2)Oc2c(NC(=O)C3CCCCC3)cccc2C1=O	–	–
NC(=NCc1ccccc1)NC(=O)c1nc(Cl)c(N)nc1N	–	69!
Cc1ccc(N(C(C)C(=O)Nc2cccc(F)c2)S(C)(=O)=O)cc1 (stereo unspecified)	–	·
CS(=O)(=O)N(CC(=O)Nc1ccc(Br)cc1)c1ccc(Cl)cc1Cl	–	·
Cc1ncc(CO)c(/C=N/O)c1O	–	·
Cc1ccc(S(=O)(=O)N(C)C[C@@H]2Oc3c(NC(=O)Nc4ccccc4)cccc3C(=O)N([C@H](C)CO)C[C@@H]2C)cc1	–	121
Cc1noc(C)c1S(=O)(=O)N(C)C[C@@H]1Oc2ccc(NC(=O)C3CC3)cc2CC(=O)N([C@H](C)CO)C[C@@H]1C	–	70
C=C(C)C(=O)O[C@H]1CC(=C)C2C[C@H](O)[C@](O)(CO)C2[C@H]2OC(=O)C(=C)[C@H]12 (stereo partly specified)	–	–
CN1CCN(CCCN2c3ccccc3Sc3ccc(Cl)cc32)CC1	–	75!
SMILES	MITF inhib	Shh pathway inh
O=C1c2c(O)cc(O)cc2OC(c2ccc(O)cc2)C1C1C(=O)c2c(O)cc(O)cc2OC1c1ccc(O)cc1 (stereo unspecified)	·	–
O=C(CC(NC1CCCCC1)C(=O)O)Nc1cccc(Cl)c1 (stereo unspecified)	–	·
COc1ccc(NC(=O)CSC2CC(=O)N(c3ccccc3C)C2=O)cc1 (stereo unspecified)	–	·
Cc1ccc(S(=O)(=O)N(C)C[C@@H]2Oc3c(NC(=O)C4CCCCC4)cccc3C(=O)N([C@@H](C)CO)C[C@@H]2C)cc1	–	103.9
COc1ccc(CCN=Cc2ccc3c(c2)OCO3)cc1OC	–	–
C[C@H](CO)N1C[C@H](C)[C@H](CN(C)Cc2ccc(Oc3ccccc3)cc2)Oc2ccc(NC(=O)c3ccncc3)cc2CC1=O	–	–
COc1cc2c(cc1OC)[C@@H]1C(=O)c3ccc4c(c3O[C@@H]1CO2)C=CC(C)(C)O4	100	–
CCCC1O[C@@H]2C[C@H]3[C@@H]4CCC5=CC(=O)C=C[C@]5(C)[C@H]4[C@@H](O)C[C@]3(C)[C@]2(C(=O)CO)O1 (stereo partly specified)	–	–
COc1ccc([N+](=O)[O-])cc1N(CC(=O)Nc1cccc(C)c1)S(C)(=O)=O	–	·
C(=NCc1ccco1)c1cn(-c2ccccc2)nc1-c1ccccc1	–	–
C[C@H](CO)N1C[C@H](C)[C@H](CN(C)Cc2ccc(Cl)c(Cl)c2)Oc2c(NS(=O)(=O)c3cccs3)cccc2C1=O	–	98.4
Cc1cc(Cl)ccc1NC(=O)c1ccc(OCC(=O)Nc2ccccc2)cc1	–	·
O=c1c2ccccc2nc(/C=C/c2cc(Br)ccc2O)n1CCCO	102	·
COc1cccc(-c2cc(=O)c3cc(OC)ccc3o2)c1	93	–
Cc1nnc(N2C(=O)C(=O)C(C(=O)c3ccco3)C2c2cccc(Oc3ccccc3)c2)s1 (stereo unspecified)	–	·
Fc1ccc(Nc2nc3ccccc3nc2Nc2ccc(F)cc2)cc1	–	·
Cc1ccc(S(=O)(=O)N(C)C[C@@H]2Oc3c(NC(=O)Nc4ccc5c(c4)OCO5)cccc3C(=O)N([C@H](C)CO)C[C@@H]2C)cc1	–	115
CC1CCC/C=C2\C(=O)C=CC3OC(/C=C/C=C/C=C/C(=O)O)=C(C(=O)O1)C23 (stereo unspecified)	–	–
O=C(O)c1cccc(COc2ccc(CO)cc2Cl)c1	88.6	·
NC(N)=NN=Cc1c(Cl)cccc1Cl	–	65
C[C@@H]1CN([C@@H](C)CO)C(=O)c2cccc(NC(=O)C3CCCCC3)c2O[C@@H]1CN(C)S(=O)(=O)c1ccc(Cl)cc1	–	–
CC(C)NC(=O)Nc1ccc2c(c1)CC(=O)N([C@H](C)CO)C[C@@H](C)[C@H](CN(C)C(=O)Nc1ccc(F)cc1)O2	–	–
Cc1ccc(/C(C#N)=C/c2ccc(N(C)C)cc2)cc1	–	–
COc1ccc(C(c2ccc3cccnc3c2O)N2CCOCC2)cc1 (stereo unspecified)	–	68
C[C@H](CO)N1C[C@H](C)[C@H](CN(C)S(=O)(=O)c2ccc(F)cc2)Oc2c(NC(=O)Nc3ccc4c(c3)OCO4)cccc2C1=O	–	92
Nc1nc(SCc2nnc(Nc3ccccc3)s2)nc2sc3c(c12)CCC3	–	·
COc1cccc(OCC(=O)Nc2ccc(OC)c(NC(=O)c3ccco3)c2)c1	–	·
